# Test results taken from PubChem BioAssay (NCI).
# About 79,000 compounds went through this panel and 15% of them were active in at least one assay; those are over-represented in the sample as a whole. Values without a mark were called inactive. Active and inactive are the calls of the source. Cut-off read from the data, not from the text of the source: active = growth inhibition above about 70%; inactive = the rest.
# Key:
# [1] = NCI Yeast Anticancer Drug Screen. Data for the rad50 strain (AID 155);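 note: 0% = growth of vehicle-only cultures of the same strain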; conditions: S. cerevisiae rad50 strain growth inhibition; at 50.0 µM; hits give high values
# Summary of the method: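 Inhibition values express reduced yeast growth in compound-treated cultures relative to vehicle-treated controls.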
# [2] = NCI Yeast Anticancer Drug Screen. Data for the mec2-1 strain (AID 157); conditions: S. cerevisiae mec2-1 strain, at 50.0 µM, hits give high values
# Summary of the method: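 mec2-1 yeast strain, carrying an alteration in DNA damage repair or cell cycle control, was exposed to compounds; growth inhibition was measured relative to vehicle-treated controls.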
# [3] = NCI Yeast Anticancer Drug Screen. Data for the sgs1 mgt1 strain (AID 161);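 note: 0% = growth of cultures given vehicle only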; conditions: S. cerevisiae sgs1 mgt1 strain, at 50.0 µM, hits give high values
# Summary of the method: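 This yeast growth screen uses a strain with defined DNA-repair lesions; compound-treated growth is compared with vehicle-treated growth.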
# [4] = NCI Yeast Anticancer Drug Screen. Data for the cln2 rad14 strain (AID 165);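 note: 0% = growth equal to vehicle treated cultures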; conditions: S. cerevisiae cln2 rad14 strain, at 50.0 µM, hits give high values
# Summary of the method: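 Yeast carrying cln2 and rad14 alterations (cell cycle control and DNA damage repair) were exposed to compounds. Growth inhibition was measured against vehicle-treated controls.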
# [5] = NCI Yeast Anticancer Drug Screen. Data for the bub3 strain (AID 167); conditions: S. cerevisiae bub3 mutant strain, at 50.0 µM, hits give high values
# Summary of the method: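 Steps: expose the mutant yeast strain to compound; grow alongside vehicle-treated cultures; measure growth; express inhibition against the vehicle cultures.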
# [6] = NCI Yeast Anticancer Drug Screen. Data for the mlh1 rad18 strain (AID 175); conditions: S. cerevisiae mlh1 rad18 strain growth inhibition; at 50.0 µM; hits give high values
# Summary of the method: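 Growth inhibition of the yeast strain was measured after compound exposure and expressed relative to vehicle-treated controls. The strain carries defined defects in DNA damage repair.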
SMILES,growth inhibition [1],growth inhibition [2],growth inhibition [3],growth inhibition [4],growth inhibition [5],growth inhibition [6]
CCOC(=O)C(=[N+]=[N-])C(=O)CN1C(=O)c2ccccc2C1=O,-21.6%,-7%,-31.5%,-7.7%,5.9%,-15.9%
CCOC(=O)CN1C(=O)CCC1=O,-6.6%,2.55%,-1.2%,-3.5%,1.45%,-5.95%
CC1COS(=O)(=O)CS(=O)(=O)O1 (stereo not given),-61.2%,-17.4%,-15.8%,-57.8%,6.7%,-16.1%
O=Nc1ccc(O)cc1Cc1ccccc1,-10.4%,-5.95%,-19.8%,-5.3%,5.1%,-1.5%
Cc1cccc(C)c1OC(=O)/C=C/c1ccccc1,31.3%,-10.5%,33%,-11.2%,-11.8%,1.05%
O=c1[nH]c(=S)[nH]c2[nH]c(=S)ncc12,-26.8%,-43.1%,-31.8%,1.9%,-13.1%,-15.1%
CCCS(=O)(=O)CCC(=O)c1ccccc1,-4%,-7.9%,-9%,-13.8%,0.85%,2.7%
CNC(=O)c1ccc(C(C)C)cc1,0.3%,-1.95%,-5.3%,-10.7%,4.2%,0.65%
O=C(NC1CCCCC1)Oc1ccc(Cl)cc1Cl,4.8%,23.9%,28.2%,-8.45%,35.6%,31.9%
Cc1ccc2nnc(NS(=O)(=O)c3cc(C)c(Cl)cc3S)n2n1,-30.3%,-7.75%,-24.9%,-16.9%,-0.9%,-25.4%
O=C(N(Cc1ccccc1)c1ccccc1)C(Cl)(Cl)Cl,65.4%,76.8% (active),78% (active),30.1%,67%,78% (active)
CCCCCCCSCC(O)COC(c1ccccc1)(c1ccccc1)c1ccccc1 (stereo not given),-17.5%,-28.6%,-29.6%,-20%,-21.5%,-20.6%
NNS(=O)(=O)c1ccc(Oc2ccc(S(=O)(=O)NN)cc2)cc1,10.8%,10.1%,24.6%,-4.9%,14.9%,30.9%
CC(=O)Nc1ccc(Cc2ccc3[nH]c(=O)cc(C)c3c2)cc1,-16.3%,18.6%,15.8%,5.35%,-30.1%,12.9%
COc1ccc(C2(C3NCCC4=C3CCCC4)CC2)cc1 (stereo not given),11.9%,-5.75%,32%,-4.1%,-3.7%,23.6%
COc1c(-c2cccs2)oc2c(CC(=O)O)cccc2c1=O,10.9%,-10.8%,28.1%,5.9%,17.7%,-26%
Cc1ccc(S(=O)[O-])cc1.Cc1ccc(S(=O)[O-])cc1.[Zn+2],26.9%,1.05%,16%,14.8%,-1.95%,0.4%
CN(C)C(=O)c1ccc[n+](CC(=O)NCc2ccccc2)c1,5.45%,-7.35%,-3.4%,18.8%,2.25%,13.5%
COC(=O)CC1C2C=CN(C(=O)OC)N(C(=O)OC)C21 (stereo not given),-3.3%,4.25%,6.35%,10.8%,5.7%,3.9%
COC(=O)NC1=Nc2ccc(Cl)cc2NS1,2.4%,-10.2%,-25.1%,2.05%,22.1%,-4.65%

SMILES,growth inhibition [1],growth inhibition [2],growth inhibition [3],growth inhibition [4],growth inhibition [5],growth inhibition [6]
CCOc1ccc2nc(NC(=O)CC(C)=O)sc2c1,-17.6%,-22%,-4.3%,7.6%,-17.9%,7.35%
O=C(O)C1CCCCC1C(=O)Nc1ccc(Cl)c(Cl)c1 (stereo not given),5.75%,20.1%,-5.65%,-4.15%,13.6%,-48.1%
COc1ccc(C2S/C(=C\c3cccc(O)c3)C(=O)N2NC(=O)Cc2ccccc2)cc1 (stereo not given),-15.3%,-34.5%,-6.2%,-46.5%,-1.2%,10.9%
CC1Cc2c([nH]c(=O)n(C)c2=O)O1 (stereo not given),1.15%,8.2%,8.4%,-1.5%,-21.1%,2.1%
C=Cc1c(C)c(C)c(C=C)c(C)c1C,-3.85%,6.65%,-8.2%,4.75%,-10.2%,-17.3%
Cn1nc(-c2ccccc2)c([N+](=O)[O-])c1NCc1ccccc1,-0.8%,-1.95%,-4.4%,-29.1%,6.4%,1.15%
CC(=S)NNC(=O)c1ccncc1,-14.1%,6.05%,-8.2%,-1.15%,-20.1%,-14.9%
CC1(O)CCC(C(C)(C)C)CC1 (stereo not given),22.6%,12.3%,-1.2%,2.05%,2.95%,11.1%
O=C1C(c2ccccc2)=C(O)c2cccc3cccc1c23,-24.4%,-33.5%,-13%,13.4%,-3.65%,-57.6%
CCSC(C(O)C(O)C(O)C(O)CO)n1cc(C)c(=O)[nH]c1=O (stereo not given),3%,5.45%,-2.85%,-3.7%,4.2%,-0.25%
COc1ccccc1CC(C)N1CCCC1c1ccccc1 (stereo not given),-12.1%,-6.8%,-0.9%,-41.6%,4.65%,3.4%
CC(=O)N1CC(=O)N2C(=O)/C(=C/c3ccc(Cl)cc3)N=C12,2.3%,1.35%,11.9%,3.35%,9.45%,-42.4%
CCC(C)NC(=O)/C=C/C(=O)NC(C)CC (stereo not given),5.4%,-4.25%,-5.75%,-29.7%,4.95%,8.5%
Cc1cc(N(CCC#N)CCC#N)ccc1/C(N=Nc1ccc([N+](=O)[O-])cc1)=N\NC(=O)c1cc(Cl)ccc1O,18.9%,8.8%,-5%,6.85%,-26.4%,9.1%
CSc1nc2c([nH]1)c(=O)n(C)c(=O)n2C,8.8%,21.4%,8.4%,-1.8%,16.8%,7.1%
CC(=O)[C@H]1CC[C@H]2[C@@H]3CC=C4C=CCC[C@@H]4[C@H]3CC[C@]12C,-14.1%,20.1%,22.9%,-52%,18.8%,24.4%
CCCCNC(=O)C1CCC(CC2CCCCC2)CC1 (stereo not given),22.8%,28.7%,12.5%,-3.3%,18.4%,10.6%
CN1c2ccccc2C(=O)NC12CCN(Cc1ccccc1)CC2,-30.2%,-16.3%,-12.8%,0.75%,12.3%,-21.2%
CC(=O)CC(=O)NC(C)(C)C,16.6%,-33%,-16.4%,-13.2%,2.85%,7.7%
CCOC(=O)C(C)OC(=O)C(C)OC(C)=O (stereo not given),4.7%,23.8%,17.1%,9.4%,1.5%,-7.7%
